The campaign covered roughly 4,800 compounds. About 410 (8.5%) showed an effect of 50% or more. The list comes from a sample in which strong results are over-represented; it also holds similar structures and randomly drawn compounds.

The % Inhibition is the change of the read-out against control, counted positive when it falls.

For this experiment, the system named is Plasmodium falciparum. In words: Confirmatory screen in NF54 pLDH assay, in single point, at 2uM, 72h. Type of experiment: functional, Erythrocyte. As to conditions: timepoint 72 hour.
On to `COc1ccc(Nc2ncc(Cc3ccccc3C)s2)cc1`, for which the “% Inhibition” value is on record as 4%.
Consider `O=C(Cc1cccc2ccccc12)NC(C1CC1)C1CC1`, for which the “% Inhibition” value was -12%.
For `CC(C)C(NC(=O)c1ccccc1F)C(=O)NC1CCC(N(C)C)C1` (stereo not given), the “% Inhibition” value is -9%.
With `CCc1cc(C(=O)N2CCCCC2)c2c(C)nn(-c3ccc(OC)cc3)c2n1`, the “% Inhibition” value amounted to 10%.
With `CCn1cc(C(=O)Nc2ccc(C(=O)N3CCCCC3)cc2)cn1` the figure was 5%.
With `O=C(O)c1cc(C=Cc2ccc3ncccc3c2)ncn1` the figure was 11%.
As for `COCc1cc(C(=O)N[C@H](c2ccccc2)C2CCOCC2)no1`, the figure is 8%; as for `Cc1c(C)n(C[C@H](O)Cn2c(C(F)(F)F)nc3ccccc32)c2c(Cl)cccc12`, -15%; as for `O=C(CN1CCCC1)N1CCCN(S(=O)(=O)c2ccccc2)[C@H]1c1ccccc1`, -2%.
For `Cc1ccc(C2=C[C@@H](c3ccc(Cl)cc3)n3nc(NC(=O)c4ccccc4)nc3N2)cc1`, the “% Inhibition” value was 90%.
Regarding `O=C(NC1CCCC1)c1n[nH]c(=O)c2ccccc12`, the “% Inhibition” value came out at 7%.
As for `O=C1c2ccccc2[C@@H](Nc2ccc3c(c2)OCCO3)N1c1ccccn1`, the “% Inhibition” value was -8%.
As for `Cc1cc(C)n(-c2nc(Nc3ccc(Cl)cc3)nc(Nc3ccc(Cl)cc3)n2)n1`, the figure is 87%; as for `C[C@H](OC1CCCCCC1)C(=O)Nc1nc(C(N)=O)cs1`, -11%; as for `CCc1ccc([C@H]2NCCc3[nH]cnc32)nc1`, 24%.
`Cc1cccc(CN2CCC[C@H](C(=O)c3ccc4c5c(cccc35)CC4)C2)n1`: the “% Inhibition” value was determined as 67%.
Regarding `Cc1ccccc1[C@H](CC(=O)O)NC(=O)C(F)(F)F`, the “% Inhibition” value was determined as 16%.
With `CN(Cc1nnc2n1CCC2)C(=O)Cc1cccs1` the figure was 9%.
On to `CC(C)NC(=O)C(=O)Nc1nccs1`, for which the “% Inhibition” value is -19%.
On to `COC[C@H]1[C@H](NC(=O)c2ncc(F)cc2F)[C@H]2CCO[C@H]21`, for which the “% Inhibition” value is given as -17%.
On to `CC[C@H](O)CCNC(=O)Nc1ncc(CC(C)C)s1`, for which the “% Inhibition” value stood at 2%.
As for `CC[C@H]1Cn2c(C(=O)NC3CCCC3)cc3c(Cl)ccc(c32)O1`, the figure is -11%.
As for `O=C(C1CN(c2ncc(C(F)(F)F)cc2Cl)C1)N1CCCC1`, the figure is 11%.
As for `Cc1cccc(NC(=O)Nc2cc(F)c3[nH]c(=O)ccc3c2)c1`, the figure is -7%.
For `COc1ccc(NC(=O)c2cc(C3CC3)nc3onc(C4CC4)c23)cc1Cl`, the “% Inhibition” value is listed as -4%.
With `Nc1cc(F)c(Br)cc1Cl` the figure was 7%.
Take `Cc1cc(OCc2ccc(C(=O)Nc3ncn(Cc4c(F)cccc4Cl)n3)o2)ccc1Cl`: the “% Inhibition” value came to 0%.
With `CC(C)(C)CC(C)(C)NC(=O)c1ccc2nc(N3C(=O)CCC3=O)sc2c1` the figure was 9%; with `CCn1c(=O)c(N2CCC(C(=O)NCCCc3ccccc3)CC2)nc2cccnc21`, -22%.
As for `Oc1ccccc1-c1cnc(C(F)(F)F)s1`, the figure is 90%; as for `OCCNCc1ccc(Cl)cc1Cl`, 6%.
`O=C(Nc1ccc(Cl)cc1)n1c(=S)oc2cc(Br)ccc21`: the “% Inhibition” value is recorded as 2%.
With `CNC(=O)c1cc(Br)cnc1NC`, the “% Inhibition” value stood at 10%.
Take `CN(Cc1ccsc1)C(=O)c1cc2ccccc2[nH]1`: the “% Inhibition” value is given as 17%.
With `COc1cccc(S(=O)(=O)N2CCCN(Cc3ccncc3)[C@H](c3ccccc3)CC(=O)NCC2)c1` the figure was 86%; with `CN1C(=O)N(c2cc(Cl)cc(Cl)c2)C(=O)[C@]12CN(c1ccc(C(=O)O)cn1)C[C@H]2c1ccc(C#N)cc1`, 15%; with `Cc1cc(Br)ccc1CNC(=O)CN1CCCCC1=O`, 13%.
As for `CCN1C(=O)[C@]2(NC3(CCCCC3)C(=O)N2CC)c2ccccc21`, the figure is -11%.
With `CC(C)(C)OC(=O)N1CCC(c2c(C(=O)Nc3ccc(Cl)cc3Cl)cnn2-c2cccc(F)c2)CC1` the figure was -3%; with `Cc1nc2ccc(Cl)cc2c(-c2ccccc2)c1C1=NN(S(C)(=O)=O)[C@H](c2ccccc2Cl)C1`, -14%.
Turning to `COCc1cc2nn(CC(=O)Nc3ccc(F)cc3)c(=O)n2c(-c2ccccc2)n1`, the “% Inhibition” value is -27%.
As for `COCc1c(C(=O)N2CCC[C@@H]2CCc2ncc(C)n2C(C)C)noc1C`, the figure is 13%; as for `Cc1cc(NC(=O)Cn2c(=O)n(CCc3ccccc3)c(=O)c3ccccc32)no1`, 13%.
With `Cc1cc2ncc(-n3cncn3)c(-c3ccccc3)n2n1` the figure was 8%; with `CC(C)c1ccc(N2C(=O)[C@H](CC(=O)N3CCN(C)CC3)N=C2O)cc1`, 9%.
Take `COc1ccc(C)c2sc(N(CCCn3ccnc3)C(=O)Cc3ccc(F)cc3)nc12`: the “% Inhibition” value amounted to 85%.
As for `CCCOC(=O)c1cc(NC(=O)c2ccc3ccccc3c2)ccc1N1CCOCC1`, the figure is -11%; as for `Cc1cc(C)c(C(=O)O)cc1NC(=O)c1oc(C2CC2)nc1C`, -8%; as for `O=C(Nc1ccccc1)C1=NN(CC(=O)N2CCCCC2)C(=O)CC1`, -1%.
With `Cc1ccc(-c2csc(NC(=O)c3cccc(C(=O)Nc4nc(-c5ccc(C)cc5C)cs4)n3)n2)c(C)c1` the figure was -7%; with `CCc1nn2c(c1-c1ccc(C)cc1)NC(=O)C[C@H]2C(=O)O`, 12%.
With `COc1ccc(NC(=O)[C@@H](C)C2CCOCC2)cc1`, the “% Inhibition” value is -5%.
Regarding `CCc1ccc(C(=O)N2CCCN(c3nc(C4CCOCC4)nc4c3cnn4-c3ccccc3)CC2)cc1`, the “% Inhibition” value is reported as -7%.
Take `O=C(NC1CCCC1)N1CCN(c2nc3cccnc3n(Cc3ccccc3)c2=O)CC1`: the “% Inhibition” value is on record as 8%.
With `Cc1ccc(O)c(CNc2ccc3c(c2)OCC3(C)C)n1` the figure was -19%.
With `Cc1ccc(C(=O)N(Cc2cccc(F)c2)c2ccc(CC(=O)N[C@@H](C)c3ccccc3)cc2)cc1` the figure was 89%.
With `CCc1nnc2ccc(S(=O)(=O)N(CC#N)c3ccccc3)cn12` the figure was -16%.
On to `CCc1nnc2cc(N3CCN(C(=O)c4ccc(OC)cc4)CC3)cnn12`, for which the “% Inhibition” value is given as 11%.
As for `CCC(=O)Nc1ccc(Oc2c(C)c(C(=O)O)nn2-c2ccccc2CC)c(S(=O)(=O)NCC(C)C)c1`, the “% Inhibition” value is 9%.
Regarding `CC(CNc1ccccn1)N1CCOCC1C` (stereo not given), the “% Inhibition” value is reported as 0%.
For `CO/C(=N/C(=O)c1cccc(OC)c1)N[C@H]1CCCc2ccccc21`, the “% Inhibition” value is -9%.
Turning to `Cn1cc(CCCNc2ccc(F)cn2)cn1`, the “% Inhibition” value amounted to 9%.
Take `COc1ccc2nc(O)c(C(=O)Nc3ccc4c(c3F)CCNC4)cc2c1`: the “% Inhibition” value came out at 101%.
Regarding `Cc1cc(C)c(NC(=O)CN(C)C(=O)NCc2ccco2)c(C)c1`, the “% Inhibition” value amounted to -8%.
On to `Cc1ccc(C(=O)C[n+]2cc(-c3ccc(-c4ccccc4)cc3)n(C)c2N)cc1`, for which the “% Inhibition” value came to 4%.
As for `COc1cc(N2CCn3c(nc4cc(Cl)ccc43)C2)ccc1NC(=O)C1CCCCC1`, the figure is -13%.
Take `CC(C)(C)NC(=O)CNc1nnc(C2CC2)s1`: the “% Inhibition” value stood at 12%.
Regarding `Cc1ccc(-c2cc(C(=O)Nc3nnc(C(C)C)s3)no2)cc1F`, the “% Inhibition” value came out at 16%.
With `CC1CC(c2ccccc2)CCN1C(=O)c1cc(C2CC2)on1` (stereo not given) the figure was 6%; with `Cc1ccc(S(=O)(=O)Nc2cc3nc4ccccc4nc3n2CCc2ccccc2)cc1`, 97%.
With `COc1ccc(CCc2nnc3n2CCOC3)cc1` the figure was -1%; with `CC(C)(C)OC(=O)NS(=O)(=O)NCc1ccccc1`, 4%.
As to `CCCc1nnc(N(Cn2nnc3ccccc32)C(=O)CN2CCOCC2)s1`, the “% Inhibition” value was 2%.
With `c1ncc(N2CCN3CCC[C@H]3C2)nc1OCC1CCCC1` the figure was -16%; with `O=C(NC[C@H]1CCCO1)c1cc(C(=O)C2CC2)c[nH]1`, -8%.
With `COc1ccc(CCNc2nc(-c3ccc(OC)cc3F)c3c(N)n(-c4ccc(Cl)cc4)nc3n2)cc1` the figure was 40%.
As for `CCN1c2cc(C)ccc2-n2cccc2C12CCNCC2`, the figure is -7%; as for `Cc1cc(C(=O)Nc2ccc3ccccc3c2)co1`, -3%; as for `Cc1ccccc1Cn1cnc2c1c(=O)n(C1CCCCC1)c(=O)n2-c1ccccc1Cl`, 82%.
`C[C@H](NC(=O)c1cocn1)c1ccccc1NC(=O)c1cocn1`: the “% Inhibition” value is -7%.
As for `COc1ccc2[nH]c3c(c2c1)CCN(C(=O)c1ccc(C)c(C)c1)[C@@H]3c1ccccc1OC`, the figure is 86%; as for `COC(=O)c1ccccc1NC(=O)NCCn1nnc2cc(S(=O)(=O)N(C)C)ccc21`, 32%.
As for `O=C(CNc1cc(F)c(F)cc1F)NC(=O)NCC(F)(F)F`, the figure is -5%; as for `CCCc1cc(-c2nc(-c3ccc(-n4nc(C)cc4N)cc3)no2)n(C)n1`, 88%; as for `CCc1ccc(C(=O)Nc2cnc(-n3ccnc3)nc2)cc1`, 29%.
Consider `Cc1cccc2ncnc(N(C)[C@@H](C)Cc3ccc(O)cc3)c12`, for which the “% Inhibition” value is 84%.
For the compound `O=C1c2cc3ccccc3n2C[C@](C(=O)NC2CCCCCCC2)(c2ccccc2)N1Cc1cccc(Cl)c1`, the “% Inhibition” value is -5%.
Turning to `COc1ccc(OC)c(S(=O)(=O)N2C[C@H]3CCCC(=O)N[C@H]3C2)c1`, the “% Inhibition” value is 9%.
With `Cn1nc(C(=O)NC2CCCCC2)cc1C(=O)NC1CCCCC1` the figure was 12%.
Regarding `Cc1nonc1NC(=O)CCCC1CCCC1`, the “% Inhibition” value is recorded as 8%.
`Cc1cc(CNC(=O)c2csc(=O)[nH]2)n(C)n1`: the “% Inhibition” value stood at 12%.
With `CS(=O)(=O)Nc1ccc(OC(=O)C2C3CCCCC32)cc1` (stereo not given) the figure was 11%; with `COc1ccc(CN2CCC(C(=O)NCCCN3CCOCC3)CC2)c(OC)c1`, 9%.
As for `O=C(c1[nH]nc(C2CC2)c1Br)N1CCC12CCC2`, the figure is -3%.
Turning to `O=C(Cn1cnc2cc3c(cc21)OCCCO3)Nc1ccc(F)cc1`, the “% Inhibition” value is listed as 13%.
In the case of `Cc1[nH]ccc1C(=O)N1CC[C@]2(CCN(C(=O)OC(C)(C)C)C2)C1`, the “% Inhibition” value was determined as 13%.
As for `Cc1ccc(S(=O)(=O)Nc2c(S(=O)(=O)c3ccc(C)cc3)c3nc4ccccc4nc3n2CCC(C)C)cc1`, the figure is 100%; as for `COc1cccc(N2C(=O)N[C@H](C)C2=O)c1`, 15%.
As for `COc1ccc(Nc2nnc(/C=C/c3ccccc3)c(=O)n2N)cc1`, the “% Inhibition” value was 16%.
As for `Cc1ncsc1[C@@H]1CC(=O)Nc2nc(N3CCC(C)CC3)nc(O)c21`, the “% Inhibition” value was -19%.
